Out of some 5,000 compounds screened, about 3,900 (78%) were called active. Cut-off read from the data, not from the text of the source: active = inhibition above about 22%; inactive = the rest. The set was probably picked from earlier hits. Not all results are given here.

This assay can be described thus: fluorescence retest of MPTP screen hits in isolated mitochondria, single concentration (AID 624504).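 Note: 0% = DMSO vehicle and 100% = positive control.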 The settings on record: membrane potential, Rhodamine 123 fluorescence, at 10 µM, hits give high values.
As to `Cc1ccc(-c2noc(CCC(=O)Nc3ccccc3N3CCN(C)CC3)n2)cc1`, the inhibition was -2.79% (inactive).

In the case of `Cc1ccc(NC(=O)Nc2nnc(-c3ccncc3)s2)cc1`, the inhibition was 81.7% (active).

Regarding `COc1ccc(CCNc2cc(N3CCN(C(=O)c4ccccc4OC)CC3)ccc2[N+](=O)[O-])cc1OC`, the inhibition was 47.7% (active).

Take `CC1(C)CC(=O)c2sc(N)nc2C1`: the inhibition is 1.93% (inactive).

For `CC(C)N1C(=S)SC(C)(C)C1n1oc(=O)n(-c2ccc(Cl)c(Cl)c2)c1=O` (stereo not drawn), the inhibition was 80.6% (active).

For `Cc1cccc(COc2ccccc2/C=N/Nc2ccc([N+](=O)[O-])cc2)c1`, the inhibition is 81.5% (active).

Take `Oc1c(Cl)cc(Cl)c(Cl)c1Cc1c(O)c(Cl)cc(Cl)c1Cl`: the inhibition was 16.1% (inactive).

With `CCNS(=O)(=O)c1ccc(NC(=O)Nc2cccc(C(F)(F)F)c2)cc1`, the inhibition was 73.9% (active).

Take `S=C(Nc1cccc(Cl)c1)Nc1ccc2cn[nH]c2c1`: the inhibition is 92.7% (active).

With `O=C(Nc1nc2c(F)cc(F)cc2s1)C1COc2ccccc2O1` (stereo not drawn), the inhibition was 76.6% (active).

Turning to `CCCc1cc(=S)n2c([nH]c3ccccc32)c1C#N`, the inhibition was 80.9% (active).

For the compound `Cc1ccc(S(=O)(=O)Nc2ccc3ncccc3c2)cc1`, the inhibition was 72.7% (active).

As for `COc1cc(CNCc2ccc(OC)c3ccccc23)cc(OC)c1OC`, the inhibition is 75.8% (active).

Take `C=C1c2c(Cl)ccc(O)c2C(O)=C2C(=O)[C@]3(O)C(O)=C(C(N)=O)C(=O)[C@@H](N(C)C)[C@@H]3[C@@H](O)C12` (stereo partly drawn): the inhibition was -13.7% (inactive).

Regarding `Cc1ccc(Sc2ccc(NC(=O)c3ccc(F)cc3)cc2C#N)cc1`, the inhibition is 99.4% (active).

For the compound `CCN1/C(=C\c2ccc3ccccc3[n+]2CC)Sc2cc(C)ccc21`, the inhibition is 96.3% (active).

With `COc1ccc(CC(=O)Nc2nc(-c3ccc(F)c(F)c3)cs2)cc1OC`, the inhibition was 94.5% (active).

Regarding `O=C(NNc1ccccc1Cl)C(O)(c1cccc(C(F)(F)F)c1)c1cccc(C(F)(F)F)c1`, the inhibition is 83.9% (active).

For the compound `CCOC(=O)N1CCN(C(=O)c2ccc3c(c2)N(Cc2ccc(C)cc2)CCS3)CC1`, the inhibition was 63.9% (active).

On to `Cc1cc(C=O)c(C)n1-c1ccc(NC2CCCCC2)c([N+](=O)[O-])c1`, for which the inhibition is 41.9% (active).

Take `CCCCCOC(=O)NCCOC(=O)Nc1ccc(C(=O)OCC)cc1`: the inhibition is 72.7% (active).

On to `FC(F)Oc1ccc(NC(=S)NCc2ccco2)cc1Cl`, for which the inhibition was 97.6% (active).

For `CC(C)c1ccccc1OCC(O)CN(CC(O)COc1cccc2ccccc12)C(C)C` (stereo not drawn), the inhibition was 4.85% (inactive).

Turning to `O=C1CC(c2ccccc2)=NN1c1ccc([N+](=O)[O-])cc1`, the inhibition is 77.6% (active).

Turning to `O=C(Nc1ccc(OC(F)(F)F)cc1)c1ccc2c(c1)no[n+]2[O-]`, the inhibition is 88.6% (active).

For the compound `FC(F)(F)c1cccc(NC(=S)Nc2cccc(Cl)c2)c1`, the inhibition was 96.6% (active).

For `CS(=O)(=O)N(CC(=O)Nc1ccc(Cl)c(Cl)c1)C1CCCCC1`, the inhibition is 82.4% (active).

For the compound `Cc1ccccc1C(=O)NC(=S)Nc1ccc(N2CCN(C(=O)c3ccccc3)CC2)cc1`, the inhibition was 81.8% (active).

Regarding `Cc1cc(C)c(SCCc2ccncc2)c(C)c1`, the inhibition was 95.5% (active).

Regarding `CC(C)S(=O)(=O)c1csc(NC(=O)Nc2ccc(Cl)cc2)c1Cl`, the inhibition was 90.1% (active).

`O=C(NCCc1ccc2c(c1)OCCO2)c1cc2ccccc2o1`: the inhibition was 51.1% (active).

In the case of `Cc1nnc(SC(C(=O)Nc2cc(Cl)cc(Cl)c2)c2ccccc2)[nH]c1=O` (stereo not drawn), the inhibition was 86.5% (active).

Turning to `Cc1ccc(NC(=O)COc2ccc(-n3ccnc3)cc2)cc1Cl`, the inhibition is 94.1% (active).

As for `CCOC(=O)c1ccc(NC(=O)Cn2cnc3cc(C)c(C)cc32)cc1`, the inhibition was 88.8% (active).

In the case of `FC(F)Oc1ccccc1NC(=S)Nc1cccc(Cl)c1Cl`, the inhibition was 44.5% (active).

For `CCNCCC(=O)N1c2ccccc2Sc2ccc(NC(=O)OCC)cc21`, the inhibition was -7.23% (inactive).

For `COC(=O)c1c(C)[nH]c(C(=O)/C=C/c2ccc(Cl)cc2)c1C`, the inhibition is 86.5% (active).

Regarding `COc1ccc(-c2nc3cc(C)ccn3c2NC2CCCCC2)cc1SC1CCCCC1`, the inhibition was 77.5% (active).

`CCSc1nsc(NC(=O)Nc2cccc(C(C)=O)c2)n1`: the inhibition was 83.6% (active).

With `O=C(c1ccc(N2CCCC2=O)cc1)N1CCN(c2ccc(C(F)(F)F)cc2[N+](=O)[O-])CC1`, the inhibition was 76% (active).

For the compound `COc1cccc(CNS(=O)(=O)c2ccc3c(c2)CC(C)N3C(=O)C2CCC2)c1` (stereo not drawn), the inhibition was 91.1% (active).

For the compound `COC(=O)c1ccc(NC(=O)c2ccccc2NS(=O)(=O)c2ccccc2)cc1`, the inhibition was 93.2% (active).

As to `Cc1ccc(S(=O)(=O)N(CC(=O)Nc2cccc([N+](=O)[O-])c2)Cc2ccc(Cl)cc2)cc1`, the inhibition was 88.5% (active).

Turning to `COCCn1c(CN2CCC(Cc3ccccc3)CC2)nc2c1c(=O)n(C)c(=O)n2C`, the inhibition is 10.1% (inactive).

`CN1CCN(CCNC(=O)Nc2ccc([N+](=O)[O-])cc2)CC1`: the inhibition was 75.1% (active).

Turning to `O=C(CSc1nc2ccc([N+](=O)[O-])cc2[nH]1)c1ccc(Cl)cc1`, the inhibition was 76.5% (active).

Turning to `O=C(c1cc(-c2cccc(O)c2)on1)N1CCc2ccccc2C1`, the inhibition is 33.5% (active).

Take `Cc1ccc(CC(=O)Nc2ccc(OC(F)F)c(Cl)c2)cc1C`: the inhibition was 89.8% (active).

On to `CCCCOc1ccc(CSC(=N)N)cc1[N+](=O)[O-]`, for which the inhibition was -5.28% (inactive).

With `CCCOc1ccc(Cc2c(Cl)nc(SC)nc2NC)cc1`, the inhibition was 93.6% (active).

`Clc1ccc(-c2cc(C3CCNCC3)[nH]n2)c(Cl)c1`: the inhibition was -10.4% (inactive).

Regarding `CC(NC(=S)Nc1ccccc1)C1COc2ccccc2O1` (stereo not drawn), the inhibition is 87% (active).

As to `Cc1nc(CNS(=O)(=O)c2ccc(Oc3ccccc3)cc2)cs1`, the inhibition was 88.2% (active).

With `Cc1ccc(NC(=O)Nc2cc(-c3ccccc3)nn2C)cc1Cl`, the inhibition was 69.1% (active).

Turning to `C/C(=N\NC(=O)c1ccc(C)cc1)C1C(=O)c2ccccc2C1=O`, the inhibition is 58% (active).

For `CCCCN(CCCC)CCC(O)c1cc2c(Cl)cc(Cl)cc2c2cc(C(F)(F)F)ccc12` (stereo not drawn), the inhibition is -7.09% (inactive).

As to `CCCCCc1c(Cc2ccccc2)ncn1CCc1ccccc1OC`, the inhibition was 106% (active).

Take `O=C(Cc1ccsc1)N1CCN(S(=O)(=O)c2cc(C(F)(F)F)cc(C(F)(F)F)c2)CC1`: the inhibition was 86.7% (active).

For `C=CCC1(CC=C)CCCN1C(=O)c1cc(COc2ccc(-n3cncn3)cc2)on1`, the inhibition was 103% (active).

In the case of `c1ccc2c(c1)CSc1sccc1C2=C1CCNCC1`, the inhibition is -11.2% (inactive).

For `Cc1cc(C(=O)CSc2nc(N)cc(=O)[nH]2)c(C)n1-c1cccc(F)c1`, the inhibition is 59% (active).

With `O=C(NNC(=O)c1csc(-c2cccnc2)n1)Nc1ccc(Cl)cc1`, the inhibition is 68.5% (active).

With `O=C(COC(=O)c1ccccc1NC(=O)c1ccco1)Nc1ccc2c(c1)OC(F)(F)O2`, the inhibition is 16.6% (inactive).

On to `Fc1cc(F)c2nc(Nc3nc4c(F)cccc4s3)sc2c1`, for which the inhibition was 69.9% (active).

Take `Cc1cccc(NC(=S)Nc2ccc(Cl)c(Cl)c2)c1`: the inhibition is 90.8% (active).

Turning to `O=C(Cc1ccc(-n2c(=O)[nH]c3ccccc3c2=O)cc1)N1CCN(c2cccc(Cl)c2)CC1`, the inhibition is 49.8% (active).

As for `O=C(Nc1nnc(S(=O)(=O)N2CCCCCC2)s1)c1cccc(Br)c1`, the inhibition is 99.7% (active).

With `Cc1cccc(-c2nc3ccc(C(=O)NCCN4CCN(C)CC4)cc3nc2-c2cccc(C)c2)c1`, the inhibition is -16.4% (inactive).

Take `CC(C)(C)c1ccc(SCCc2ccncc2)cc1`: the inhibition was 98.5% (active).

With `Cc1c(NC(=S)NCc2ccc(F)cc2)cccc1[N+](=O)[O-]`, the inhibition was 78.8% (active).

Take `Cc1oc2c(F)c(F)c(F)c(F)c2c1S(=O)(=O)Nc1cccc(C(F)(F)F)c1`: the inhibition was 83.5% (active).

Turning to `S=C(NCC1COc2ccccc2O1)Nc1ccc(Br)cc1` (stereo not drawn), the inhibition was 93.1% (active).

For the compound `Cc1cccc(NC(=O)Nc2cccc(Oc3c(F)c(F)c(F)c(F)c3F)c2)c1`, the inhibition was 62.1% (active).

As for `Cc1ccc(-c2nc(-c3cccnc3)sc2CC(=O)Nc2ccc(C)c(Cl)c2)cc1`, the inhibition was 90.8% (active).

With `C=CC[n+]1c(-c2ccc(C)cc2)csc1NNC(=O)Nc1ccccc1`, the inhibition was 83.2% (active).

Consider `O=C(Nc1cccc(F)c1)c1coc(=O)c(Br)c1`, for which the inhibition was 77.9% (active).

In the case of `NS(=O)(=O)c1ccc(NC(=S)Nc2ccc(Br)c(Cl)c2)cc1`, the inhibition is 76% (active).

Turning to `COc1cc(CC(=O)Nc2nc(-c3ccc(F)c(F)c3)cs2)cc(OC)c1OC`, the inhibition is 93.2% (active).

Regarding `O=C(C/C(=N\NC(=O)c1ccccc1Br)C(F)(F)F)c1cccs1`, the inhibition was 82.3% (active).

With `O=C(N/N=C/c1ccc(O)c(O)c1)C1c2ccccc2Oc2ccccc21`, the inhibition is -9.84% (inactive).

Consider `COc1cccc(CNc2nc(NCc3ccccc3OC)nc3ccsc23)c1`, for which the inhibition was 121% (active).

Turning to `CCCc1ccc(-c2c(C)sc(NC(=O)c3ccnn3C)c2C#N)cc1`, the inhibition is 90.5% (active).

Turning to `Cc1nc(N2CCOCC2)c2c(C)c(C(=O)Nc3ccc(C(F)(F)F)cc3)sc2n1`, the inhibition is 81.9% (active).

Regarding `Cc1cc(C)cc(OCC(=O)Nc2nc3ccc([N+](=O)[O-])cc3s2)c1`, the inhibition is 62.3% (active).

For the compound `COc1ccc(NS(=O)(=O)c2cc(NC(=O)CC(=O)c3ccc([N+](=O)[O-])cc3)ccc2C)cc1`, the inhibition was 66.5% (active).

With `CSCCC(NC(=O)c1cc([N+](=O)[O-])cc([N+](=O)[O-])c1)c1nc2ccccc2[nH]1` (stereo not drawn), the inhibition was 81.7% (active).

Turning to `CN(c1ccccc1)S(=O)(=O)c1cccc(NC(=O)Cc2ccc(Cl)cc2)c1`, the inhibition was 81.2% (active).

Take `CSc1nsc(NC(=O)Nc2ccccc2)n1`: the inhibition is 89.7% (active).

Take `Cc1cc(NC(=O)Nc2ccc(Cl)cc2)n(-c2ccccc2)n1`: the inhibition was 76.2% (active).

As to `O=C(Nc1nnc(SCc2ccc(Cl)cc2Cl)s1)C1COc2ccccc2O1` (stereo not drawn), the inhibition is 72.7% (active).

As to `O=C(NC(Nc1nc2ccc([N+](=O)[O-])cc2s1)(C(F)(F)F)C(F)(F)F)c1ccccc1`, the inhibition was 81.4% (active).

As to `Cc1nc2ccccc2cc1OCc1ccc(F)cc1`, the inhibition is 100% (active).

For the compound `Cn1nccc1C(=O)NC1CCCc2c1cnn2-c1ccc(F)cc1F` (stereo not drawn), the inhibition is 101% (active).

As for `O=[N+]([O-])c1ccc(N/N=C/c2ccccc2)cc1`, the inhibition was 81.9% (active).

Take `Cc1cc(C)c(NC(=O)C[N+](C)(C)CC(O)COc2cccc3ccccc23)c(C)c1` (stereo not drawn): the inhibition was -17% (inactive).

For the compound `CSc1nccc(NC(=O)c2ccc(C(C)(C)C)cc2)n1`, the inhibition is 91.4% (active).

Consider `COc1cc(NS(=O)(=O)c2ccc(NC(C)=O)cc2)cc(OC)c1`, for which the inhibition is 47.9% (active).

As for `COc1ccc(NC(=O)Nc2ccc3nsnc3c2)cc1`, the inhibition is 84.7% (active).

Values taken from PubChem BioAssay AID624504 (Sanford-Burnham Center for Chemical Genomics, 2012).
